# Compound activity (PubChem BioAssay)
# Six1-Eya2 inh – qHTS Assay for Inhibitors of the Six1/Eya2 Interaction; Homeobox protein SIX1 (Homo sapiens) + Protein phosphatase EYA2 (Homo sapiens), …; AlphaScreen GST-Six1/His-Eya2 binding, biochemical; stronger effect = lower value; activity change, % (test concentration not listed); 360,000 tested, 0.56% active; AID 651725, 2012; in the data active means activity change below about -65%; inconclusive means mostly about -30% to -63%
#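 AlphaScreen with GST-Six1 and His-Eya2 (5X mix: 250 nM and 500 nM), glutathione donor and nickel acceptor beads; buffer 50 mM Tris pH 8.0, 300 mM NaCl, 1 mM TCEP; 1 h at 37 C in the dark.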
# CtBP-E1A blk – qHTS Assay for Inhibitors of the CtBP/E1A Interaction; CtBP / adenovirus E1A interaction (AlphaScreen); AlphaScreen GST-E1A/His-CtBP binding, 1536-well; stronger effect = lower value; activity change, % (test concentration not listed); 340,000 tested, 0.49% active; AID 651724, 2012; in the data active means activity change below about -65%; inconclusive means mostly about -30% to -63%
#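 GST-E1A and His-tagged CtBP (125 nM each as 5X stock) were preincubated with pin-transferred compound for 2 h at 37 °C in the dark, then glutathione donor and nickel acceptor beads were added for 1 h before AlphaScreen reading.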
# TDP1 block – qHTS Assay for Inhibitors of Tyrosyl-DNA Phosphodiesterase (TDP1); Tyrosyl-DNA phosphodiesterase 1 (Homo sapiens), Q9NUW8; recombinant TDP1, AlphaScreen DNA substrate cleavage; Potency, µM (doses to about 130 µM), without a hit: at the highest dose activity change, negative = inhibition, most hits filed as inhibitors; 350,000 tested, 0.28% active; further: potency means the concentration at half of the fitted maximal effect; nearly all actives have a fitted effect of over 40% in size
# Target sequence (Q9NUW8 whole entry, looked up): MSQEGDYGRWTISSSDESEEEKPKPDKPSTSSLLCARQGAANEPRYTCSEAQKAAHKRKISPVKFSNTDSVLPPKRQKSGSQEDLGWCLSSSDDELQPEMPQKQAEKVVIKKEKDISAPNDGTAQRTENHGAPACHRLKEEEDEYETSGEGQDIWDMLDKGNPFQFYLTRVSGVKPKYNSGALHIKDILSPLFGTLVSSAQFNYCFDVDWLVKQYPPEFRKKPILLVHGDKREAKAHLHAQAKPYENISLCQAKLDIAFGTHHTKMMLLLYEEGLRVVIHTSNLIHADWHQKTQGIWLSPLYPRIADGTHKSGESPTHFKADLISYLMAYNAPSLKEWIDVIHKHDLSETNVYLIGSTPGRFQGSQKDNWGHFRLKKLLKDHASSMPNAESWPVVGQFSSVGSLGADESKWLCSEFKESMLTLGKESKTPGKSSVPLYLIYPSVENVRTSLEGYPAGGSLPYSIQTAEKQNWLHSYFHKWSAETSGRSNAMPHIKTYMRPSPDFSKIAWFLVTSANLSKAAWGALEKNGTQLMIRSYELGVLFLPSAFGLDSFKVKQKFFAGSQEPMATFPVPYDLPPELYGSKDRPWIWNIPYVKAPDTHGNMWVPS
#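 Tdp1 1 nM final; 15 min RT w/ cpd; substrate 15 nM, 5 min; beads 10 ug/ml, 10 min; AlphaScreen read. Neg ctrl: no enzyme.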
# TDP1 cell CPT – qHTS for Inhibitors of human tyrosyl-DNA phosphodiesterase 1 (TDP1): qHTS in cells in presence of CPT. chicken DT40 Tdp1-/-;hTDP1 cells + 20 nM CPT, ATP luminescence, 48 h. Potency, µM (series often up to 46.2 µM), without a hit: at the top dose activity change, negative = growth inhibition, actives largely listed as inhibitors. 420,000 tested, 12% active; further: potency means the concentration at half of the fitted maximal effect; nearly all actives have a fitted effect of over 55% in size
#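 Chicken DT40 Tdp1-/- cells complemented with human TDP1, 400 cells/well, exposed to compounds plus 20 nM camptothecin for at least 48 h at 37 C; viability read as ATP content by CellTiter-Glo luminescence.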
# TDP1 cell noCPT – qHTS for Inhibitors of human tyrosyl-DNA phosphodiesterase 1 (TDP1): qHTS in cells in absence of CPT; Potency, µM (doses to about 46.2 µM), for inactives: at the highest dose activity change, negative = growth inhibition, actives largely listed as inhibitors; DT40 Tdp1-/- hTDP1 cells, no CPT, ATP luminescence, 48 h; AID 686978, 2013; 420,000 tested, 15% active; further: potency means the concentration at half of the fitted maximal effect; nearly all actives have a fitted effect of over 55% in size
#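 Growth of hTDP1-complemented DT40 Tdp1-knockout cells is measured by ATP luminescence after at least 48 hr compound exposure at 37 °C, with DMSO substituting for the 20 nM CPT used in the parallel screen.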
# IL-1B inflam inh – qHTS for Inhibitors of Inflammasome Signaling: IL-1-beta AlphaLISA Primary Screen. THP-1 LPS/ATP IL-1B secretion, AlphaLISA, 16 h; stronger effect = lower value. activity change, % at 57.5 µM. 360,000 tested, 4.7% active. AID 743279, 2014; in the data active means activity change below about -50%; inconclusive means mostly about -30% to -49%
#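 THP-1 cells pretreated 1 hr with compounds (up to 57.5 uM final), then stimulated with LPS (250 ng/mL final) plus ATP (1.25 mM final); secreted IL-1B measured by AlphaLISA after 16 hr, decreased signal indicating inhibition.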
# An asterisk follows results filed as active; u = inconclusive; x = no result given; [ ] = another dose, or the depositor's remark. Most compounds without a hit are left out; they make up all but 18% or so of the library. Unless noted, the call rests on the fitted dose curve; in most records, active means well fitted curve in the direction sought with a large enough effect; inconclusive means small, poorly fitted or top-dose-only effect, or another doubt; inactive means no such curve, though single readings can be large; an effect the other way counts as inactive or inconclusive. On the % scale 0 is the no-effect control and ±100 the full control effect.
SMILES,Six1-Eya2 inh,CtBP-E1A blk,TDP1 block,TDP1 cell CPT,TDP1 cell noCPT,IL-1B inflam inh
CCC(=O)O[C@@H]1[C@@H](OC(C)=O)[C@@]2(O)C(C[C@H](O)C2(C)C)[C@](C)(O)[C@H]2CC[C@@H]3[C@@H](O)[C@]12C[C@@]3(C)O (some centres undefined),-1,5,0%,-16%,-3%,24
CCOC(=O)C(NC(=O)CC)(Nc1ccc(C(O)(C(=O)OCC)C(F)(F)F)cc1C)C(F)(F)F (centres undefined),-2,9,0%,-18%,-13%,-25
CCn1cc(C=C2C(=O)N(C)C(=O)N(C)C2=O)c2ccccc21,1,2,x,-10%,-3%,27
O=C(C[C@@H]1NCCC[C@H]1O)Cn1cnc2cc(Br)c(Cl)cc2c1=O,x,x,x,-1%,-23%,x
CN(C)CCc1nc2ccccc2c(=O)n1-c1ccccc1,x,x,5%,x,x,x
O=C(Nc1sc2c(c1C(=O)Nc1ccc(Cl)cc1)CCCC2)c1cccs1,x,x,-9%[12.3 µM],5.8µM*,3.7µM*,x
CCOC(=O)C1=C(NC(=S)NC(=O)c2ccccc2)c2ccccc2CC12CCCC2,-10,-24,3%,16µM*,18µM*,u
C[C@]12CCC3C(CC[C@H]4C[C@H](O)CC[C@]34C)C1CC[C@@H]2C(=O)CO (some centres undefined),x,x,5%[56.1 µM],x,x,x
CCOP(=S)(OCC)Oc1ccc2c(C)c(Cl)c(=O)oc2c1,48,-18,x,u,6.5µM*,-12
CC(=O)O[C@H]1C(=O)[C@@]2(C)C([C@H](OC(=O)c3ccccc3)[C@]3(O)C[C@H](OC(=O)[C@H](O)[C@@H](NC(=O)c4ccccc4)c4ccccc4)C(C)=C1C3(C)C)[C@]1(OC(C)=O)CO[C@@H]1C[C@@H]2OC(=O)[C@H](C)NC(=O)c1ccc(-c2c3ccc(=O)cc-3oc3cc(O)ccc23)c(C(=O)O)c1 (some centres undefined),x,x,26%[21 µM],x,x,x
COc1ccc(CN2CCN(C(=O)Cc3ccccc3)CC2)c(OC)c1,-1,3,x,1%,-4%,4
Cc1cc(/C=C/c2ccnc3ccccc23)ccc1N(CCCl)CCCl,x,x,x,u,25µM*,x
O=c1c2ccccc2nc(SCC2CCCCO2)n1-c1ccccc1 (centres undefined),-5,0,1%,u,u,7
N#CC(C#N)=NNc1ccc([N+](=O)[O-])cc1,-19,-12,9%,21µM*,23µM*,-91*
Cc1ccc(NC(=O)c2cn(CCC#N)nc2-c2ccc3c(c2)OCCO3)c([N+](=O)[O-])c1,-11,-9,1%,u,6.5µM*,-12
COC(=O)C1=C(c2cccc(OCc3ccccc3)c2)C[C@@H]2CC[C@H]1N2C(=O)NCCN1CCOCC1,-3,-2,1%,16µM*,u,-13
COc1ccc(NC(=O)CN2CC=C(c3ccccc3)CC2)cc1S(=O)(=O)N1CCOCC1,-3,-2,1%,0%,u,-13
COC(=O)C1=C(c2ccccc2)C[C@@H]2CC[C@H]1N2C(=O)N1CCCC1,3,4,x,u,16µM*,4
O=Cc1cn(Cc2ccccc2F)c2ccccc12,7,8,5%,21µM*,15µM*,u
CC(=O)Nc1ccccc1OP1(=O)COc2ccccc2OC1,6,-1,0%,1%,4%,16
O=C(CCl)NN=C(c1ccccc1)c1ccccc1,18,2,8%,5.8µM*,5.2µM*,-77*
CC(=O)CC(c1ccccc1)c1c(O)c2ccc(O)cc2oc1=O (centres undefined),x,x,5%,x,x,x
CC1=C[C@@H]2c3cccc4[nH]cc(c34)C[C@H]2N(C)C1,u,-26,5%,u,u,-1
O=C(O)CCCCCCNC1c2ccccc2CCc2ccccc21,x,x,x,-3%,2%,x
COc1cc(OC)c(OC)cc1/C=C1/C(=O)NC(=O)N(Cc2ccccc2)C1=O,-5,0,-5%,-1%,u,-16
CN1CCC(O)(c2ccccc2)C(C(=O)c2ccccc2)C1 (centres undefined),0,2,0%,9.2µM*,18µM*,-21
COC(=NC1CCCCC1)C(O)c1c[nH]c2ccccc12 (centres undefined),-1,-1,6%,-4%,-12%,37
